The other results are listed elsewhere or left out. A number with no mark means an inactive call. No rule for the calls is given here.
What follows are molecules tested against 5-hydroxytryptamine receptor 5A (Homo sapiens) (UniProt P47898) (assay: HTR5A inverse agonists, counter-screen for OPRM1-OPRD1 inverse agonist project, cell-based, luminescence (AID 504914;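 also: 0% = cells with DMSO and 100% = no-cell wells with DMSO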)). Conditions: HTR5A-expressing cells, inverse agonism, at 9.3 µM, stronger effect = higher value.
Sequence of 5-hydroxytryptamine receptor 5A (Homo sapiens) (P47898 whole entry, looked up): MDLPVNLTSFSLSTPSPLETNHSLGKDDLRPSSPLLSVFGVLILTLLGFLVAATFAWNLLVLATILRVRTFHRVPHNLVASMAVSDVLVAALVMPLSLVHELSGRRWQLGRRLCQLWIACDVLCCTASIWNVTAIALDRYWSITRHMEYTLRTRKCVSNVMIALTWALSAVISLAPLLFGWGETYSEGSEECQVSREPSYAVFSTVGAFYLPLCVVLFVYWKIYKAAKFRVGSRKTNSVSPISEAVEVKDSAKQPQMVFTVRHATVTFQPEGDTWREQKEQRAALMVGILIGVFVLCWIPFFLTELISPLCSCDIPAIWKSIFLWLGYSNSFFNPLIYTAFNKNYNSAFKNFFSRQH
With `CCOC(=O)c1c(N)n(Cc2ccccc2)c2nc3ccccc3nc12` the inhibition was 18%.
For `CCOC(=O)c1c(N)n(CCN2CCOCC2)c2nc3ccccc3nc12`, the inhibition was -10.8%.
`CC1=CC(=Cc2sc3ccccc3[n+]2C)C=C(C)O1` showed an inhibition of -18.3%.
